Records with an inconclusive call do not appear. The source made the active and inactive calls. Calls come from the whole dose curve; as a rule, active = well fitted curve in the direction sought with a large enough effect; inconclusive = small, poorly fitted or top-dose-only effect, or another doubt; inactive = no such curve, though single readings can be large; an effect the other way counts as inactive or inconclusive.
How the values were obtained:
[1] = Quantitative High-Throughput drug screen in 47 multiple myeloma cell lines against the NCATS MIPE library collection: H1112_PLB cell viability assay (AID 1918967; note: nearly all actives have a fitted effect of over 30% in size)
Summary of the method: (§1)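 Luminescent ATP measurement with CellTiter-Glo gives viability, scaled between DMSO-only wells (100%) and media-only wells (0%). Cells, 500 per well, faced library compounds for 48 hours at 37C.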

[2] = Quantitative High-Throughput drug screen in 47 multiple myeloma cell lines against the NCATS MIPE library collection: KMS27_JCRB cell viability assay (AID 1918970); note: nearly all actives have a fitted effect of over 30% in size
Summary of the method: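 CellTiter-Glo luminescence after 48 h drug exposure at 37 °C; 500 cells/well, 1536-well format, pin-tool compound addition; DMSO = 100%, media-only = 0% viability.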

[3] = Quantitative High-Throughput drug screen in 47 multiple myeloma cell lines against the NCATS MIPE library collection: KMS12PE_JCRB cell viability assay (AID 1918972); note: nearly all actives have a fitted effect of over 30% in size; for viability: series mostly up to about 46 µM
Summary of the method: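 Steps: seed 500 cells per well; pin-transfer MIPE 4.0 library; incubate 48 h at 37C, 5% CO2, humidified; add CellTiter-Glo, 5 min room temperature; read luminescence.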

[4] = Quantitative High-Throughput drug screen in 47 multiple myeloma cell lines against the NCATS MIPE library collection: MOLP8_DSMZ cell viability assay (AID 1918977); note: nearly all actives have a fitted effect of over 45% in size
Summary of the method: (§2)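 Inhibition of viability over 48 h was scored by ATP content (CellTiter-Glo) in 500-cell wells. Zero and full viability were defined by media-only and DMSO-only wells.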

[5] = Quantitative High-Throughput drug screen in 47 multiple myeloma cell lines against the NCATS MIPE library collection: NCIH929_DSMZ cell viability assay (AID 1918978); note: nearly all actives have a fitted effect of over 35% in size
Summary of the method: as §2

[6] = Quantitative High-Throughput drug screen in 47 multiple myeloma cell lines against the NCATS MIPE library collection: KMS12BM_JCRB cell viability assay (AID 1918971); note: nearly all actives have a fitted effect of over 35% in size
Summary of the method: (§3)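 Viability readout: CellTiter-Glo luminescence following 5 min room-temperature incubation with reagent. Prior exposure: 48 h, 37C, humidified 5% CO2, 500 cells per well.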

[7] = Quantitative High-Throughput drug screen in 47 multiple myeloma cell lines against the NCATS MIPE library collection: KMS26_JCRB cell viability assay (AID 1918975); note: nearly all actives have a fitted effect of over 45% in size
Summary of the method: as §3

[8] = Quantitative High-Throughput drug screen in 47 multiple myeloma cell lines against the NCATS MIPE library collection: MMM1_PLB cell viability assay (AID 1918976); note: nearly all actives have a fitted effect of over 35% in size
Summary of the method: as §2

[9] = Quantitative High-Throughput drug screen in 47 multiple myeloma cell lines against the NCATS MIPE library collection: Karpas25_ECACC cell viability assay (AID 1918968; note: nearly all actives have a fitted effect of over 35% in size)
Summary of the method: as §1

[10] = Quantitative High-Throughput drug screen in 47 multiple myeloma cell lines against the NCATS MIPE library collection: KMS20_JCRB cell viability assay (AID 1918973); note: nearly all actives have a fitted effect of over 45% in size
Summary of the method: as §1

Measured: Potency
Potency is the fitted concentration of half-maximal effect.

CC(C)(O)C(=O)Nc1ccc([N+](=O)[O-])c(C(F)(F)F)c1
inactive: [4]
active: [1] 9.35 µM | [2] 14.8 µM | [3] 23.5 µM | [5] 5.26 µM

COC(=O)[C@@H](N)CCCN=C(N)N[N+](=O)[O-]
inactive: [1] | [2] | [3] | [4] | [5]

C[C@]12CCC(=O)C(O)=C1CC[C@@H]1[C@H]3CCC(=O)[C@@]3(C)CC[C@@H]12
active: [6] 20.9 µM | [8] 2.35 µM
inactive: [1] | [3] | [7] | [5]

CC1(N2CCC(n3c([C@@H]4CCCNC4)nc4ccccc43)CC2)CCCCCCC1
active: [6] 20.9 µM | [3] 7.43 µM | [5] 11.8 µM

Cc1ccccc1-n1c(Cn2ncc3c(N)ncnc32)nc2cccc(C)c2c1=O
active: [9] 0.264 µM | [6] 7.43 µM | [3] 0.148 µM | [10] 0.132 µM | [5] 0.332 µM
inactive: [8]

C[C@](O)(COc1ccc(C#N)cc1)C(=O)Nc1ccc(C#N)c(C(F)(F)F)c1
active: [9] 18.7 µM

O=S(=O)(CC1CS1)c1ccc(Oc2ccccc2)cc1 (centres undefined)
active: [6] 26.4 µM | [3] 3.72 µM | [10] 14.8 µM | [7] 26.4 µM | [8] 16.6 µM | [4] 16.6 µM | [5] 16.6 µM

C=C1C[C@H]2[C@H]3CCC(=O)[C@@]3(C)CC[C@@H]2[C@@]2(C)C=CC(=O)C=C12
active: [9] 16.6 µM | [6] 20.9 µM | [3] 29.6 µM | [8] 6.62 µM

C[C@]12CC[C@H](O)CC1=CC[C@H]1[C@H]3CCC(=O)[C@@]3(C)CC[C@@H]12
inactive: [4] | [5]
active: [8] 4.69 µM

O=C(Oc1ccc([N+](=O)[O-])cc1)N1CCN(Cc2cccc(Oc3ccccc3)c2)CC1
inactive: [4]

C[C@]12CC[C@H]3[C@@H](CCC4=CC(=O)CC[C@@]43C)[C@H]1CC[C@H]2OC(=O)CCC1CCCC1
inactive: [2] | [3]
active: [8] 23.5 µM

CC(C)N[C@@H]1CCn2c(=O)[nH]c3cccc(c32)[C@@H]1O
active: [1] 7.43 µM | [3] 6.62 µM | [10] 10.5 µM | [7] 26.4 µM | [8] 18.7 µM | [5] 9.35 µM

C=C[C@@H]1CN2CCC1C[C@@H]2[C@@H](O)c1ccnc2ccccc12 (some centres undefined)
active: [9] 8.33 µM | [2] 5.26 µM | [6] 23.5 µM | [3] 7.43 µM | [8] 18.7 µM | [5] 18.7 µM

COC1=C[C@@H]2[C@@H]3Cc4ccc(OC)c(O)c4[C@]2(CCN3C)CC1=O
inactive: [4]
active: [9] 2.96 µM | [10] 1.66 µM | [5] 1.66 µM

CC[C@H]1C=CC=CC[C@@H](C)[C@H](O)[C@@](C)(O)C(=O)[C@@H](C)[C@H](O)[C@@H](C)C(=O)[C@@H](C)[C@H](O)[C@@H](C)C=CC(=O)O[C@@H]2[C@@H](C)[C@H](CC1)O[C@]1(CC[C@H](C)[C@H](C[C@@H](C)O)O1)[C@H]2C
active: [1] 0.0053 µM | [7] 10.5 µM | [8] 0.0059 µM | [5] 0.0296 µM

COc1cc2cc(c1Cl)N(C)C(=O)C[C@H](OC(=O)C(C)C)[C@]1(C)O[C@H]1[C@H](C)[C@@H]1C[C@@](O)(NC(=O)O1)[C@H](OC)C=CC=C(C)C2
not listed: [1] | [2] | [9]
inactive: all other assays above

CC=C(C)C(=O)N[C@@H](c1ccccc1)[C@@H](O)C(=O)O[C@H]1C[C@@]2(O)[C@@H](OC(=O)c3ccccc3)[C@@H]3[C@]4(OC(C)=O)CO[C@@H]4C[C@H](O)[C@@]3(C)C(=O)[C@H](OC(C)=O)C(=C1C)C2(C)C
inactive: [9] | [6] | [10] | [7] | [4] | [5]

CC(=O)Nc1ccc(OC[C@](C)(O)C(=O)Nc2ccc([N+](=O)[O-])c(C(F)(F)F)c2)cc1
inactive: [1] | [7] | [5]

CCNC(=O)CC1N=C(c2ccc(Cl)cc2)c2cc(OC)ccc2-n2c(C)nnc21 (centres undefined)
active: [6] 16.6 µM | [3] 13.2 µM | [7] 5.9 µM | [8] 16.6 µM | [5] 10.5 µM

CC1=NN=C(c2ccc(N)cc2)c2cc3c(cc2C1)OCO3
inactive: [1] | [6] | [7] | [5]

O=C(N[C@H]1CN2CCC1CC2)c1ccc(Cl)cc1
inactive: [6] | [7]

CC(=Cc1csc(C)n1)[C@@H]1C[C@H]2O[C@@H]2CCC[C@H](C)[C@@H](O)[C@@H](C)C(=O)C(C)(C)[C@@H](O)CC(=O)O1
inactive: [1] | [6] | [7] | [5]

CC(C)[C@H]1C(=O)N[C@H](CO)Cc2c[nH]c3cccc(c23)N1C
inactive: [1] | [7] | [8] | [5]
active: [4] 0.166 µM

c1cc2c(cc1[C@H]1OC[C@H]3[C@H]1CO[C@H]3c1ccc3c(c1)OCO3)OCO2
inactive: [2] | [10] | [4] | [5]

Cc1ccccc1-n1c(Cn2cnc3c(N)ncnc32)nc2cccc(C)c2c1=O
active: [2] 0.296 µM | [6] 1.48 µM | [3] 0.264 µM | [10] 0.296 µM | [7] 2.96 µM | [8] 0.166 µM | [4] 0.0743 µM | [5] 0.0418 µM

CC(=Cc1csc(C)n1)[C@@H]1C[C@H]2O[C@]2(C)CCC[C@H](C)[C@@H](O)[C@@H](C)C(=O)C(C)(C)[C@@H](O)CC(=O)O1
inactive: [1] | [6] | [8] | [4] | [5]

CN[C@@H]1Cc2cccc3[nH]c(=O)n(c23)C1
inactive: [9] | [7] | [5]
active: [8] 5.26 µM

C[C@@H]1CC[C@H]2[C@@H](C)C(=O)O[C@@H]3O[C@@]4(C)CC[C@H]1[C@]32OO4
inactive: [3]
active: [9] 0.469 µM | [7] 11.8 µM | [4] 0.187 µM | [5] 13.2 µM

COc1ccc2c(c1)[C@]13CCCCC1C(C2)N(C)CC3 (some centres undefined)
inactive: [9] | [6] | [3] | [8] | [4] | [5]

Cc1c(N)nc([C@H](CC(N)=O)NC[C@@H](N)C(N)=O)nc1C(=O)N[C@H](C(=O)N[C@@H](C)[C@H](O)[C@@H](C)C(=O)N[C@@H](C(=O)NCCc1nc(-c2nc(C(=O)NCCC[S+](C)C)cs2)cs1)[C@@H](C)O)C(O[C@H]1O[C@H](CO)[C@H](O)[C@@H](O)[C@@H]1O[C@H]1O[C@H](CO)[C@@H](O)[C@H](OC(N)=O)[C@H]1O)c1cnc[nH]1 (some centres undefined)
active: [1] 5.9 µM | [10] 0.935 µM

O=c1cccc2n1CC1CNC[C@H]2C1
inactive: [6] | [7] | [4]
active: [3] 9.35 µM | [10] 11.8 µM

CC(=O)O[C@@]12CO[C@H]1C[C@H](O)[C@@]1(C)C(=O)[C@H](O)C3=C(C)[C@@H](O)C[C@@](O)([C@@H](OC(=O)c4ccccc4)[C@@H]21)C3(C)C
active: [6] 1.48 µM | [4] 2.96 µM
inactive: [7]

O=C(N[C@@H](COc1ccc2[nH]c(=O)[nH]c2c1)c1ccccc1)c1cccn(Cc2ccc(F)c(F)c2)c1=O
inactive: [4]
active: [2] 20.9 µM | [3] 18.7 µM | [10] 18.7 µM

O=C(Nc1ccncc1)C(=O)c1cn(Cc2ccc(Cl)cc2)c2ccccc12
active: [9] 0.0469 µM | [2] 0.0209 µM | [6] 0.148 µM | [3] 0.0209 µM | [7] 9.35 µM | [8] 14.8 µM | [5] 1.32 µM

O=C1C=CC[C@@H]2[C@H]3CCCN4CCC[C@@H](CN12)[C@@H]34
inactive: [3] | [10]

NC1=NC(=O)N2CC12 (centres undefined)
active: [3] 10.5 µM | [5] 9.35 µM

CC[C@@H](C(N)=O)N1CCCC1=O
inactive: [1] | [3] | [10] | [4]

CCC(=O)OC1CCC2C3CCC4=CC(=O)CC[C@@]4(C)C3CC[C@]12C (some centres undefined)
inactive: [1] | [7] | [4]

COc1ccc2c(c1)CN(C)CC2c1ccc(Cl)c(Cl)c1 (centres undefined)
active: [2] 16.6 µM | [6] 20.9 µM | [3] 23.5 µM | [5] 16.6 µM

CCOC(=O)Nc1ccc(NCc2ccc(F)cc2)cc1N
active: [1] 10.5 µM | [3] 3.32 µM | [5] 14.8 µM
inactive: [7] | [8] | [4]

COC1=CC(C)=C[C@@H](C)[C@@H](O)[C@@H](C)CC(C)=CC=C[C@H](OC)[C@H]([C@@H](C)[C@@H](O)[C@H](C)[C@@]2(O)C[C@@H](O)[C@H](C)[C@@H](C(C)C)O2)OC1=O
active: [1] 1.66 µM | [10] 0.001 µM | [7] 0.0033 µM | [8] 10.5 µM | [4] 0.0042 µM

Reference: PubChem BioAssay (NCATS)
